Epigenetic derep = Quantitative High-Throughput Screen for Regulators of Epigenetic Control; murine LDR cells, GFP reporter derepression, 30 h; 0.2% of 280,000 active; Potency, µM (titrated, usually from 53.9 µM), for the others: at the highest dose GFP activation, usual class: activators; also: potency is read from the fitted curve at half-maximal effect; % of control where 0% means no effect; nearly all actives have a fitted effect of over 60% in size
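Reporter derepression read as number of fluorescent GFP-positive objects, 20-120 um in size, counted by laser-scanning cytometer. Mouse LDR line with an epigenetically silenced CMV-GFP locus; compound incubation 30 h, 37 C.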
D1 potentiator = Potentiators of Human D1 Dopamine Receptor: qHTS; potentiation, % at 10 µM; 0.036% of 360,000 active; HEK293 TREx D1 cells, calcium flux, dopamine EC20 potentiation; D(1A) dopamine receptor (Homo sapiens), P21728; in the data active = potentiation above about 30%; also: 0% is about no effect
D1 ag = Allosteric Agonists of the Human D1 Dopamine Receptor: qHTS; D(1A) dopamine receptor (Homo sapiens), P21728; HEK293 T-REx D1 cells, calcium flux, agonist mode; activation, % at 2 µM; 1% of 360,000 active; in the data active = activation above about 30%; also: 0% is about no effect
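Agonism was scored from calcium flux recorded over 180 s (1 read/s) after pintool compound addition, following a 10-cycle baseline. Cells were inducible force-coupled HEK293 TREx D1, plated overnight at 30 C and loaded with no-wash calcium dye.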
D1 antag = Antagonist of Human D 1 Dopamine Receptor: qHTS | 3.2% of 360,000 active | HEK293 TREx D1 cells, calcium flux, dopamine EC80; stronger effect = lower value | activity change, negative = inhibition, % at 10 µM | D(1A) dopamine receptor (Homo sapiens), P21728 | AID 504652, 2011; in the data active = activity change below about -30%; also: % is scaled to controls: 0 for no effect and ±100 for the full control effect
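Calcium flux readout: force-coupled, inducible Hek293 Trex D1 line, cells induced overnight at 30 C with tetracycline, dye-loaded 30–90 min at RT. Antagonism scored against EC80 dopamine challenge given 180 s after compound.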
TRHR enhancer-1 = qHTS for Small Molecule Agonists and Allosteric Enhancers of Human TRH Receptor: Primary Screen for Enhancers. TRHR cells, fluo-8 calcium fluorescence, EC20 TRH enhancement. enhancement, % at 2 µM. 0.66% of 360,000 active. AID 493056, 2011; in the data active = enhancement above about 30%; also: 0% is about no effect
Target sequence (P34981 whole entry, looked up): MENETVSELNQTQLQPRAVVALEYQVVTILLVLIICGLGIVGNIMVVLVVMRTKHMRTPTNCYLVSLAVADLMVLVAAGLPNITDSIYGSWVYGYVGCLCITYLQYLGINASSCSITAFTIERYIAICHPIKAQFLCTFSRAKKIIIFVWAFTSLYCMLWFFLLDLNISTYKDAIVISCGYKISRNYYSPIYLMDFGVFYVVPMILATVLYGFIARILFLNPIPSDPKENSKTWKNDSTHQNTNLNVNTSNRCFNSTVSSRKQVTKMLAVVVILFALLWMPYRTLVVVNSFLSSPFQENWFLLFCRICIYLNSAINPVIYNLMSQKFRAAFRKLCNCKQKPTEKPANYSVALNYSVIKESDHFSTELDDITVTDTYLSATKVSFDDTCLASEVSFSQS
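TRHR-expressing cells loaded with fluo-8 calcium dye were read kinetically (ex 480/em 530) during compound addition, then stimulated with an EC20 of TRH (10 nM final). Enhancement of the Gq-mediated intracellular calcium response was scored.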
TRHR agonist-1 = qHTS for Small Molecule Agonists and Allosteric Enhancers of Human TRH Receptor: Primary Screen for Agonists. activation, % at 2 µM. TRHR cells, calcium flux fluo-8, FDSS agonist mode. Thyrotropin-releasing hormone receptor (Homo sapiens), P34981. 0.18% of 360,000 active; in the data active = activation above about 30%; also: 0% is about no effect
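Read-out: compound-evoked intracellular calcium rise in TRHR cells, fluo-8 dye, kinetic FDSS fluorescence at 1 s/cycle following a 10-cycle baseline. Cells cultured overnight before dye loading (30 min–1.5 h, RT).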
TRHR enhancer-2 = qHTS for Small Molecule Agonists and Allosteric Enhancers of Human TRH Receptor: Confirmation Screen for Enhancers; shares compounds with TRHR enhancer-1; TRH receptor cell assay, enhancer confirmation qHTS; activity change, negative = inhibition, % at 46.1 µM; 970 tested, under 10 active;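 also: compound effect scored on response to added TRH at EC20 of 10 nM; 0% is about no effect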
TRHR agonist-2 = qHTS for Small Molecule Agonists and Allosteric Enhancers of Human TRH Receptor: Confirmation Screen for Agonists; TRHR-expressing cells, agonist activation read-out; shares compounds with TRHR enhancer-1; Potency, µM (top dose mostly 46.1 µM), for the others: at the highest dose activation, usual class: activators; 8% of 970 active; also: potency is read from the fitted curve at half-maximal effect; 0% is about no effect; nearly all actives have a fitted effect of over 75% in size
Numbers without * were called inactive; u = inconclusive; x = no result given. A selection: hits, their analogues and other compounds. The true share with any hit is near 4.6%. Unless noted, calls follow the shape of the dose curve; as a rule, active = well fitted curve in the direction sought with a large enough effect; inconclusive = small, poorly fitted or top-dose-only effect, or another doubt; inactive = no such curve, though single readings can be large; an effect the other way counts as inactive or inconclusive.

SMILES | Epigenetic derep | D1 potentiator | D1 ag | D1 antag | TRHR enhancer-1 | TRHR agonist-1 | TRHR enhancer-2 | TRHR agonist-2
Nc1[nH]n2c(=O)cc(-c3ccccc3)nc2c1N=Nc1ccc(S(N)(=O)=O)cc1 | 0.1% | -1.2 | 3.1 | -1.3 | 3.2 | 0.1 | x | x
CCCN(C(=O)Cn1nc(Cc2cccnc2)c2ccccc2c1=O)c1ccc(C(C)C)cc1 | -1.4% | -1.1 | 12.8 | -27.6 | 0.6 | -1.0 | x | x
COc1ccc(Nc2nc(N3CCOCC3)nc(N3CCOCC3)n2)cc1 | x | 0.1 | 6.3 | 17.4 | 4.2 | -1.1 | x | x
Cc1ccc(CNC(=O)C2CCCN2S(=O)(=O)c2ccc(F)cc2)cc1 (centres undefined) | x | -4.9 | 0.5 | 12.9 | 47.3* | -0.9 | -4.3 | 2.4%
CC(C)c1ccc(-c2noc(SCC(=O)N3CCCCC3)n2)cc1 | -2.7% | -2.2 | 10.8 | -1.7 | 1.2 | 0.5 | x | x
CCc1nc2ccc(C(=O)NCc3ccc(N(C)C)cc3)cc2nc1CC | -1.3% | 0.9 | 0.8 | -3.6 | 1.7 | -1.1 | x | x
O=S(=O)(c1cccs1)N1CN(Cc2ccccc2)c2nc3ccccc3nc21 | -1.0% | -1.1 | 2.2 | 0.4 | 56.0* | 0.2 | -0.9 | 4.2%
Oc1c(Cl)cc(Cl)cc1/C=C/c1ccc2cccc(O)c2n1 | 2.8% | -1.4 | 114.0* | -13.7 | -10.4 | 42.1* | u | u
N=C1/C(=C\c2coc3ccc(O)cc3c2=O)C(=O)N=C2SC=CN12 | 1.1% | -2.1 | 131.6* | -12.7 | 2.6 | 59.4* | 0.0 | 9.2µM*
CCOCCCNC(=O)c1c(NC(=O)c2cc(=O)c3ccccc3o2)sc2c1CCC2 | 0.0% | -1.4 | -0.6 | -0.2 | -3.9 | 5.7 | x | x
COc1ccc(-c2cc(C(=O)NCCc3ccccc3)c3c(-c4ccccc4)[nH]nc3n2)cc1OC | -0.9% | -1.2 | 4.4 | 2.3 | 4.4 | -0.9 | x | x
COc1ccc(CC(=O)N2CCc3ccccc32)cc1 | -1.2% | -2.5 | 4.4 | -1.3 | 10.0 | -0.7 | x | x
Cc1cccc(C)c1NC(=O)COC(=O)c1ccccc1Nc1ccccc1 | 2.5% | 2.0 | 2.9 | -7.9 | 2.1 | 34.9* | -3.4 | -0.8%
COC/C=C/C1=CC2=CC(=O)C(C)(OC(=O)CCc3ccccc3)C(=O)C2=CO1 (centres undefined) | -1.1% | x | x | x | x | x | x | x
O=C(c1ccc(C(F)(F)F)cc1)C1CCCN(C(=O)CN2CCCC2=O)C1 (centres undefined) | -1.1% | -1.6 | -0.1 | 21.7 | 56.3* | -0.2 | -3.0 | 4.4%
Cc1nc(C)c(C(=O)Nc2cccc(Cl)c2)o1 | 0.0% | 1.9 | 1.3 | -15.9 | -1.7 | -0.3 | x | x
CCC(=O)NC(c1ccco1)c1cc([N+](=O)[O-])c2cccnc2c1O (centres undefined) | x | -0.3 | 2.0 | -21.8 | -1.0 | 0.5 | x | x
O=C(NCCc1ccc(Cl)cc1)c1cc(=O)[nH]c2ccccc12 | x | -4.4 | 0.9 | 1.6 | 42.9* | -0.5 | u | 2.4%
CCOc1ccccc1NC(=O)NC1CC2CCCC(C1)N2Cc1nnnn1CCc1ccccc1 (centres undefined) | -1.0% | 6.7 | 3.1 | 10.3 | -1.3 | 61.4* | -6.5 | 2.1%
CCc1ccc(OC(C)c2nc(-c3ccc(-n4cccc4)cc3)no2)cc1 (centres undefined) | -1.1% | -0.2 | 14.3 | -3.2 | -1.2 | -4.8 | x | x
Cc1cccn2c(=O)c(C=Nc3ccccc3)c(NCCO)nc12 | 0.0% | 0.5 | 1.1 | -4.0 | 44.0* | 0.1 | -15.1 | 0.4%
COc1ccc(C2(C(=O)NC(C)C)CCCC2)cc1OC | -2.1% | 7.3 | 1.5 | -12.4 | 52.2* | -0.4 | -5.0 | -0.4%
CCOc1ccc(S(=O)(=O)N2CCN(c3ccc(OC)cc3)CC2)c2cccnc12 | -0.1% | -6.2 | 2.5 | -0.9 | 43.7* | -1.9 | 0.3 | 1.4%
CCCN1C(=O)/C(=C/c2ccncc2)SC1=S | -2.9% | -2.1 | 0.4 | -4.5 | -1.4 | -0.6 | x | x
O=C(CN1CCCC1)N1c2ccccc2Sc2ccc(C(F)(F)F)cc21 | 4.7% | -2.5 | 0.9 | 11.2 | -2.5 | 0.8 | x | x
SMILES | Epigenetic derep | D1 potentiator | D1 ag | D1 antag | TRHR enhancer-1 | TRHR agonist-1 | TRHR enhancer-2 | TRHR agonist-2
CN1CCN(S(=O)(=O)c2cccc(C(=O)Oc3ccc(C(C)(C)C)cc3)c2)CC1 | x | -3.5 | 6.7 | -30.2* | 50.2* | 0.7 | 11.8 | 2.2%
CCc1ccc(NC(=O)N(Cc2cccnc2)Cc2ccco2)cc1 | 2.9% | -1.8 | -2.1 | x | 42.8* | -1.2 | u | 16.4µM*
Nc1ncnc(Nc2ccc(F)c(Cl)c2)n1 | 0.1% | 1.0 | 1.0 | -11.7 | 45.0* | 0.0 | -2.2 | 1.6%
COc1ccc(/C=C2\SC(=O)N(CCC(=O)Nc3ccccc3)C2=O)cc1OC | 0.0% | -4.0 | 0.6 | 1.7 | 57.3* | 0.1 | -3.5 | 4.3%
Cc1ccc2nc(CSc3nnc4ccccn34)cc(=O)n2c1 | -1.3% | 1.4 | 8.1 | -18.3 | 50.7* | 0.4 | -7.2 | -0.8%
CC(NCCC1(C(C)C)CCOC(C)(C)C1)c1cccs1 (centres undefined) | -0.9% | 2.4 | 4.0 | 10.2 | 52.1* | 0.2 | -3.8 | 2.6%
C(#Cc1ccccc1)C[N+]1(CC#Cc2cccc3ccccc23)CCCC1 | -1.8% | -6.2 | 1.4 | -24.7 | 2.8 | 0.3 | x | x
Cc1cccc(-n2ncc3c(N(C)C4CCCCC4)ncnc32)c1 | 1.1% | -1.9 | 4.4 | -3.6 | 48.6* | -0.9 | -5.5 | -0.5%
COc1cccc(CN(C)C(=O)c2ccc(S(=O)(=O)Nc3ccccc3F)cc2)c1OC | x | -6.2 | 0.9 | 1.6 | 47.6* | -0.3 | -3.3 | 4.5%
c1coc(-c2ccnc3ncnn23)c1 | 0.9% | -3.5 | 5.1 | 1.5 | 49.1* | -0.6 | -5.5 | -0.7%
CCc1ccc(N2C(=O)CC(c3ccc(F)cc3)C3=C2COC3=O)cc1 (centres undefined) | 1.1% | -5.3 | 5.1 | -17.4 | 72.6* | 0.3 | -6.1 | 1.4%
COc1ccc2oc(=O)cc(CN3CCN(c4ccccc4OC)CC3)c2c1 | -1.4% | 2.4 | -0.6 | 2.9 | -1.9 | -1.8 | x | x
